Experimental data: PubChem BioAssay
The source made the active and inactive calls. Unless noted, how the calls were made is not given here.

Legend:
[1] = A549 cell viability effects, profiling panel, calcein-AM fluorescence, 48 h, basal (AID 1162); conditions: higher = more signal; further: test concentration not given here
[2] = adipocyte viability effects, profiling panel, cell-based, 3T3-L1 adipocytes, calcein-AM fluorescence, 48 h, basal (AID 1163); conditions: 3T3-L1 adipocytes viability, higher = more signal; further: test concentration not given here
[3] = HepG2 cell viability effects, profiling panel, calcein-AM fluorescence, 48 h, basal (AID 1164); conditions: higher = more signal; further: test concentration not given here
[4] = MM1S cell viability effects, profiling panel, calcein-AM fluorescence, 48 h, basal (AID 1165); conditions: higher = more signal;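 further: viability of MM1S multiple myeloma cells under basal unstimulated conditions; test concentration not given here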
[5] = basal RPMI8226 viability, no added stimulus, profiling panel, cell-based, calcein-AM fluorescence, 48 h, PK04 Diversity Set (AID 1166); conditions: RPMI8226 myeloma viability, higher = more signal;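 further: cells grown under basal conditions without added stimulus; test concentration not given here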
[6] = basal HepG2 mitochondrial membrane potential changes, profiling panel, cell-based, JC-1 fluorescence, 24 h, 100 nL compound (AID 1167); conditions: higher = more signal; further: test concentration not given here
[7] = basal 3T3-L1 adipocyte mitochondrial potential changes, profiling panel, cell-based, JC-1 fluorescence, 3T3-L1 adipocytes, 24 h, 100 nL compound (AID 1168); conditions: JC-1 mitochondrial fluorescence, higher = more signal, called active from +8 up or from −8 down; further: test concentration not given here
[8] = basal RPMI8226 mitochondrial membrane potential changes, profiling panel, cell-based, JC-1 fluorescence, 24 h, 100 nL compound (AID 1169); conditions: RPMI8226 myeloma, JC-1 mitochondrial potential fluorescence, higher = more signal; further: test concentration not given here
[9] = basal MM1S mitochondrial membrane potential changes, profiling panel, cell-based, JC-1 fluorescence, 24 h, 100 nL compound (AID 1170); conditions: higher = more signal; further: test concentration not given here
[10] = A549 lung cancer cell viability effects, profiling panel, resazurin fluorescence, 24 h, PK04 Diversity Set (AID 1171); conditions: higher = more signal, called active from +8 up or from −8 down; further: test concentration not given here
[11] = HepG2 liver cancer cell viability effects, profiling panel, resazurin fluorescence, 24 h, PK04 Diversity Set (AID 1172); conditions: higher = more signal; further: test concentration not given here
[12] = basal S. cerevisiae growth modulation, no modifier, primary screen, OD600, strain BY4716, 24 h, basal condition (AID 1173); conditions: OD600, 24 h, higher = more signal, called active from +8 up or from −8 down
[13] = MM1S myeloma cell viability, profiling panel, resazurin fluorescence, basal, 24 h, PK04 Diversity Set (AID 1174); conditions: higher = more signal, called active from +8 up or from −8 down;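 further: MM1S multiple myeloma cell line; test concentration not given here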
[14] = target: Dihydroorotate dehydrogenase (quinone), mitochondrial (Plasmodium falciparum (isolate 3D7)) (UniProt Q08210); test: PfDHODH enzyme inhibitors, primary screen, biochemical, C-terminal His tag, absorbance 600 nm (AID 1175); conditions: DCIP absorbance 600 nm, higher = more signal, called active from +8 up or from −8 down;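 further: recombinant parasite enzyme with a five histidine tag at its C terminus; test concentration not given here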
[15] = P. aeruginosa biofilm formation inhibitors, primary screen, strain PAO1, LB-PBS medium, absorbance 600 nm (AID 1176); further: test concentration not given here; conditions: P. aeruginosa PAO1 growth/biofilm, A600, 12 h; higher = more signal
[16] = S. cerevisiae RM11-1a growth modifiers, primary screen, strain RM11-1a, OD600, basal, 24 h (AID 1177); conditions: OD600, 24 h, higher = more signal, called active from +8 up or from −8 down;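 further: cultures grown under basal conditions with no added stressor; test concentration not given here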
[17] = E. coli acrAB mutant growth effects, primary screen, E. coli filamentation inducers, strain DRC39, OD650, 24 h (AID 1178); conditions: higher = more signal, called active from +8 up or from −8 down;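 further: growth measured as culture turbidity by optical density at 650 nm; test concentration not given here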
[18] = E. coli acrAB mutant growth effects, primary screen, E. coli filamentation inducers, strain DRC39, OD650, 48 h (AID 1179);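 further: screen aims at cell division blockers that make cells filament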; conditions: E. coli DRC39 delta-acrAB growth, higher = more signal, called active from +8 up or from −8 down
[19] = RPMI8226 myeloma cell viability, profiling panel, resazurin fluorescence, basal, 24 h, PK04 Diversity Set (AID 1180); conditions: higher = more signal;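 further: RPMI8826 multiple myeloma cell line at 5000 cells per well; test concentration not given here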
[20] = target: E3 ubiquitin-protein ligase XIAP (Homo sapiens) (UniProt P98170); test: XIAP binders, primary screen, biophysical, small-molecule microarray, fluorescence 635 nm (AID 1181); conditions: small-molecule microarray binding, higher = more signal;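 further: score merges 667 nm emission and signal to noise over triplicate slides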
Sequence of E3 ubiquitin-protein ligase XIAP (Homo sapiens) (P98170 whole entry, looked up): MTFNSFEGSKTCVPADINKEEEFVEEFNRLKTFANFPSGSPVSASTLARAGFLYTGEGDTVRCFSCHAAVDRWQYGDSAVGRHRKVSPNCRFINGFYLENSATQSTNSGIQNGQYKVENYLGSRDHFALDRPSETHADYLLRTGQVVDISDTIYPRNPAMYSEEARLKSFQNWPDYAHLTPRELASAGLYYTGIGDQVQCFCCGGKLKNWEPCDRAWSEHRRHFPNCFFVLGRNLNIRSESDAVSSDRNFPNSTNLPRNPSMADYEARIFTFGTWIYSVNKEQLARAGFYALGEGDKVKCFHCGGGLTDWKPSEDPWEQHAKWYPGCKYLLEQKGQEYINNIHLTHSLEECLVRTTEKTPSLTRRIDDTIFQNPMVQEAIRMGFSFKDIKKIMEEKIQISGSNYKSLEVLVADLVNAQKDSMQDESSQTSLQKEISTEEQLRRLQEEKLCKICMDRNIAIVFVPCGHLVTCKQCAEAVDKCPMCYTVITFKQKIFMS

Sequence of Dihydroorotate dehydrogenase (quinone), mitochondrial (Plasmodium falciparum (isolate 3D7)) (Q08210 whole entry, looked up): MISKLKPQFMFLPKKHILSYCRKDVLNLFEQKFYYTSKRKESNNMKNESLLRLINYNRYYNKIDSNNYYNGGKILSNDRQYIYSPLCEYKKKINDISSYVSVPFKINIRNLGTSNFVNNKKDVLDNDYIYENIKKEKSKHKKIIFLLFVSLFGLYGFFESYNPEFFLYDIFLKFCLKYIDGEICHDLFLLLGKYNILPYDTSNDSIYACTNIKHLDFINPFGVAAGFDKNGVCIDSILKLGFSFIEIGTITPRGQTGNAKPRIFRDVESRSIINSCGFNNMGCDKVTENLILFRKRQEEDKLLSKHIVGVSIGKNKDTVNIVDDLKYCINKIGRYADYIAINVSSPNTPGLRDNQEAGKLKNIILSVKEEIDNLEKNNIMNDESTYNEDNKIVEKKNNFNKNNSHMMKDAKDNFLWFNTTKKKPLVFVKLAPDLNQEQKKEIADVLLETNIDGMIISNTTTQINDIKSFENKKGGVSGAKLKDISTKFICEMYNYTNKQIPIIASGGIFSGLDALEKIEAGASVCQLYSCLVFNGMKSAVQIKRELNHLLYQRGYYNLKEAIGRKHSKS

| SMILES | z-score [1] | z-score [2] | z-score [3] | z-score [4] | z-score [5] | z-score [6] | z-score [7] | z-score [8] | z-score [9] | z-score [10] | z-score [11] | z-score [12] | z-score [13] | composite z-score [14] | z-score [15] | z-score [16] | z-score [17] | z-score [18] | z-score [19] | composite z-score [20] |
| --- | --- | --- | --- | --- | --- | --- | --- | --- | --- | --- | --- | --- | --- | --- | --- | --- | --- | --- | --- | --- |
| CO[C@H]1COC(=O)[C@@H](C)COC(=O)[C@H](C)NC(=O)CC=C[C@H]1C | -0.235 | 0.18 | 0.314 | 0.0766 | 0.235 | 0.631 | 0.118 (inactive) | -0.693 | 0.86 | 0.488 (inactive) | 0.926 | -0.916 (inactive) | 0.433 (inactive) | 0.289 (inactive) | -1.13 (inactive) | -0.212 (inactive) | 0.618 (inactive) | -0.539 (inactive) | 0.351 | -0.327 |
| CO[C@H]1COC(=O)[C@@H](C)COC(=O)[C@H](COCc2ccccc2)NC(=O)CC=C[C@H]1C | 0.362 | 0.293 | 0.298 | 0.555 | 0.34 | 1.36 | -0.213 (inactive) | 0.529 | 2.5 | 0.266 (inactive) | -0.238 | -1.58 (inactive) | 0.671 (inactive) | 0.604 (inactive) | -0.543 (inactive) | 0.085 (inactive) | 1.05 (inactive) | -0.997 (inactive) | 0.267 | 0.227 |
| CO[C@H](C1CCCCC1)[C@H](C)C=CCC(=O)OCCCc1ccccc1 | 0.19 | -0.518 | -0.0782 | -0.237 | 0.182 | 0.639 | -0.249 (inactive) | 0.773 | -0.199 | 0.301 (inactive) | 0.159 | 0.878 (inactive) | 0.227 (inactive) | 0.503 (inactive) | -0.315 (inactive) | 1.63 (inactive) | -0.778 (inactive) | -0.417 (inactive) | -0.0411 | -0.193 |
| Cc1cc2c(c(=O)o1)[C@@H](O)[C@H]1O[C@H]1C2=O | -0.223 | 0.374 | 0.123 | 0.65 | -1.15 | -0.352 | -0.659 (inactive) | -0.141 | 0.0583 | -0.588 (inactive) | -0.721 | -0.582 (inactive) | 0.166 (inactive) | 0.664 (inactive) | -0.67 (inactive) | 0.322 (inactive) | -0.729 (inactive) | -1.26 (inactive) | -0.535 | 0.13 |
| CCCCC#C[C@@H]1C=C[C@H](Oc2ccc(C(=O)OC)cc2)[C@@H](COC(=O)OCC)O1 | -1.07 | 0.416 | -3.26 | -3.56 | -3.46 | -0.918 | 0.281 (inactive) | -0.614 | -1.95 | 0.313 (inactive) | 0.257 | -4.46 (inactive) | -1.6 (inactive) | -0.189 (inactive) | 0.472 (inactive) | -0.37 (inactive) | -0.301 (inactive) | -0.0901 (inactive) | -1.08 | -0.194 |
| CCOC(=O)[C@H](CC(C)C)NC(=O)CCC1CC(OC(=O)NCCc2ccc(F)cc2)CC2(CCCC(COC(=O)NCCC(C)C)O2)O1 (stereo not given in full) | -0.646 | 0.174 | 0.0995 | 0.773 | -0.479 | -0.488 | 0.152 (inactive) | 0.248 | -0.00687 | 0.0692 (inactive) | -0.566 | 1.2 (inactive) | 0.214 (inactive) | 0.322 (inactive) | 0.532 (inactive) | 0.821 (inactive) | 0.334 (inactive) | -0.139 (inactive) | 0.398 | 0.0938 |
| COc1ccc(O[C@H]2C=C[C@@H](c3ccccc3)O[C@@H]2COC(=O)CCC(C)=NOC[C@@H](O)[C@H]2O[C@@H]3OC(C)(C)O[C@@H]3[C@H]2O)cc1 | 1.11 | -0.519 | 0.26 | 0.152 | -0.0547 | -0.42 | 0.157 (inactive) | -0.299 | -0.199 | 0.138 (inactive) | 0.0784 | -0.727 (inactive) | 0.0383 (inactive) | -1.15 (inactive) | -0.348 (inactive) | 0.28 (inactive) | 1.18 (inactive) | -1.02 (inactive) | 1.04 | -0.0559 |
| CCc1cc2c(nc1CC)CCN(CCC(C)=NO[C@H](C)c1cn([C@H](CO)Cc3ccccc3)nn1)C2 | 0.449 | 1.22 | 0.405 | 0.341 | -0.905 | 0.551 | -1.37 (inactive) | -0.664 | 0.105 | -0.285 (inactive) | -0.605 | -0.0397 (inactive) | -0.376 (inactive) | 1.07 (inactive) | -0.503 (inactive) | -0.0857 (inactive) | -1.4 (inactive) | -1.17 (inactive) | -0.162 | 0.204 |
| CO[C@H]1COC(=O)CC=C[C@@H](C)[C@H](OC)COC(=O)CCC[C@@H]1C | -0.71 | -0.0523 | 0.0225 | 0.0987 | 0.102 | -0.639 | -0.399 (inactive) | -0.509 | -0.135 | 0.795 (inactive) | 0.855 | -0.966 (inactive) | 0.818 (inactive) | -0.526 (inactive) | -0.172 (inactive) | -1.45 (inactive) | 0.153 (inactive) | 0.039 (inactive) | 0.518 | 0.523 |
